Screening results (PubChem)
PDI turbidity – PDI (human) enzyme inhibition. P07237. PDI insulin aggregation turbidity, A650, 90 min. inhibition, % at 10 µM. 350,000 compounds, 0.052% hits. AID 588391;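 active = mean inhibition across replicates of 30% or more, whatever share of single replicates reach that level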
PvdQ inh – P. aeruginosa PvdQ acylase inhibition; 340,000 compounds, 0.063% hits; purified PvdQ acylase, fluorescence plate reader; inhibition, % at 10 µM; in the data active = inhibition above about 30%, passing the limit was not always enough
N-glyco inh – blocks N-linked glycosylation in D54 reporter cells | D54 ERlucT glycosylation luciferase reporter, 24 h; percent of 100 nM tunicamycin response | reporter increase, % at 12.5 µM | 360,000 compounds, 0.23% hits;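 active = mean luciferase reporter signal, scaled so untreated is 0 and the glycosylation-blocking control 100, at or above a set limit in every replicate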;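 note: luciferase carries N-glycosylation sites so blocking glycosylation raises the light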
ERp5 block – ERp5 (human) disulfide isomerase inhibition. Q15084. ERp5 insulin aggregation, absorbance 650 nm, 90 min. inhibition, % at 9.99 µM. 350,000 compounds, 0.05% hits. AID 651711;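 active = mean replicate inhibition above about 25%, with every replicate also reaching it, limit read from the data, passing the limit was not always enough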
Target sequence (Q15084 whole entry, looked up): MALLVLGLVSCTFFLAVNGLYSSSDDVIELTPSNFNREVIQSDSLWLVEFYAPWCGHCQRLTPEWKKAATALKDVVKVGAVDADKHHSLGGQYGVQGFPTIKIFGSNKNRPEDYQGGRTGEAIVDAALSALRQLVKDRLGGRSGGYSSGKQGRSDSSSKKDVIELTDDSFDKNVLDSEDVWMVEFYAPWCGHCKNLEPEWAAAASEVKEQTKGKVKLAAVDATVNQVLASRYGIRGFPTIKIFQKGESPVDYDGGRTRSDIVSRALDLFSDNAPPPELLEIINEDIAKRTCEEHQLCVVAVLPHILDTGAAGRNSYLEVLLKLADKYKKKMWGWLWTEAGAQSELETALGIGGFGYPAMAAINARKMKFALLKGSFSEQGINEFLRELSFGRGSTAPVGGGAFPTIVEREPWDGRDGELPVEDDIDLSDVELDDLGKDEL
Vif imaging – inhibitors of HIV Vif. 340,000 compounds, 0.35% hits. HEK293T cells, Vif self-association by quenched fluorescence, imaging, 24 h. AID 602346. inhibition, % at 7.49 µM; in the data active = inhibition above about 50%, passing the limit was not always enough
Each line names hits and unclear results; the compound was inactive in the other large screens; ! = a repeat was not active. Most compounds without a hit are left out; they make up all but 0.56% or so of the library.

O=C(CCCn1c(=S)[nH]c2ccccc2c1=O)N1CCN(c2cccc(Cl)c2)CC1	Vif imaging 107 (no result: ERp5 block)
Cc1nc2ncnn2c(C)c1Cc1ccccc1Cl	none
C[C@H](CO)N1C[C@H](C)[C@@H](CN(C)S(=O)(=O)c2ccc(Oc3ccccc3)cc2)OCc2cnnn2CCCC1=O	ERp5 block 89.2! (no result: PvdQ inh)
COc1ccc(NC(=O)c2sc3cc(C(F)(F)F)cnc3c2-c2cccs2)cc1	none (no result: ERp5 block)
O=C(Nc1cccnc1)c1cc(-c2cccnc2)nc2ccc(Br)cc12	none
CCN1C(=O)/C(=C/c2ccc(N3CCCC3)cc2)NC1=S	Vif imaging 61 (no result: ERp5 block)
CCCCn1c(SCC(=O)c2ccc(O)c(O)c2)nc2ccsc2c1=O	none (no result: ERp5 block)
Cc1ccc(-n2ncc3c(=O)n(CC(N)=O)cnc32)cc1	none
CCOCC(=O)NC1CCc2cc(OC(=O)COCC)c(OC)c(OC)c2-c2ccc(SC)c(=O)cc21 (stereo not drawn)	Vif imaging 95
CCCNC(=O)[C@H]1[C@H](CO)[C@H]2Cn3c(ccc(/C=C/c4ccccc4)c3=O)[C@@H]1N2C(C)=O	ERp5 block 71 (no result: PDI turbidity, PvdQ inh, N-glyco inh, Vif imaging)
Cc1c(O)ccc2c(CN3CCN(C/C=C/c4ccccc4)CC3)cc(=O)oc12	PDI turbidity 44
Cc1ccc(S(=O)(=O)NC2=C(N3CCN(Cc4ccccc4)CC3)C(=O)c3ccccc3C2=O)cc1	N-glyco inh 65
Cc1cc(C)c2sc(NC(=O)c3ccc([N+](=O)[O-])o3)nc2c1	N-glyco inh 44.0 (no result: PDI turbidity)
COc1ccccc1C(=O)NCCC(=O)N(C)CC(=O)Nc1ccc(C)cc1	none
COc1ccc(C)cc1S(=O)(=O)N(CC(=O)N1CCOCC1)Cc1ccccc1	none (no result: ERp5 block, Vif imaging)
COc1cc(OC)c(N(C)S(=O)(=O)c2cccc(C(=O)NCc3cccs3)c2)cc1Cl	none (no result: PvdQ inh, Vif imaging)
Cc1ccc(N/N=C/C=C/c2ccco2)cc1	none
C[C@]1(O)CC(=O)C=C[C@H]1Nc1ccccc1	N-glyco inh 44.0
Cc1ccc(-n2nc3c(N4CCC(C(=O)NCCc5cccs5)CC4)nnc(C)c3c2C)cc1	Vif imaging 51
CN1c2ccccc2C(C)(C)[C@]12C=Cc1cc(O)ccc1O2	Vif imaging 74 (no result: ERp5 block)
CCc1cc(=O)oc2cc(OC(C)C(=O)NCc3ccccn3)ccc12 (stereo not drawn)	Vif imaging 58 (no result: ERp5 block)
c1ccc(Nc2cccc3ccccc23)cc1	none (no result: PDI turbidity)
CC(=O)c1cccc(OCc2cc(C(=O)N(C)CCC3CCOCC3)no2)c1	none
COc1cccc(NC(=O)C2(C)CCCN2C(=O)C(C)C)c1OC (stereo not drawn)	none (no result: PvdQ inh)
Cc1ccc2c(c1)[C@H]1[C@H](CO2)[C@H](c2ccccc2)[C@]2(C)C(=O)Nc3ccc(F)cc3C(=O)N12	none
Clc1ccc2scc(CN3CCCCC3)c2c1	PvdQ inh 33 (no result: ERp5 block)
COc1ccc(N(C(=O)C(C)C)S(=O)(=O)c2ccc3ccccc3c2)cc1	none
Cc1ccc(NS(=O)(=O)c2ccc3c(c2)n(C)c(=O)n3C)cc1C	none
COc1ccc(C2N(c3ccc(C)cc3)CCN2c2ccc(C)cc2)cc1O	none
O=C(COC(=O)c1c(F)cccc1F)Nc1ccccc1OC(F)F	Vif imaging 50.6
CC(C)(C)S(=O)(=O)N1C[C@@H]2CC/C=C\C/C(c3ccccc3)=C\2[C@H]1CCO	N-glyco inh 38 (no result: Vif imaging)
O=C(c1ccc(Cl)c(Cl)c1)N(Cc1ccco1)c1ccc(O)cc1	Vif imaging 54.3 (no result: ERp5 block)
CSCc1c(C(=O)OCC(=O)c2ccc[nH]2)oc2ccccc12	none
O=C(NC1CCCCC1)c1cc(Cl)ccc1[N+](=O)[O-]	PvdQ inh 62 (no result: ERp5 block)
Cc1ccc(S(=O)c2ccc(C)cc2)cc1	PvdQ inh 79 (no result: ERp5 block)
CCC1(c2ccccc2)NC(=O)N(CC(=O)Nc2cc(C(F)(F)F)ccc2N2CCCC2)C1=O (stereo not drawn)	none
CN(CC(=O)NCCc1ccc(S(N)(=O)=O)cc1)S(=O)(=O)c1ccc(Br)s1	Vif imaging 62.1
CN(C)CCCN1C(=O)c2cccc3cccc(c23)C1=O	N-glyco inh 116
CC1CCC(NC(=O)CN2CCC(n3nnc4cc(F)ccc43)CC2)CC1 (stereo not drawn)	none (no result: ERp5 block)
Cc1cc(C)cc(C(=O)NCC(=O)OCC(=O)N(C)c2ccccc2)c1	none
C[C@H]1CN([C@@H](C)CO)C(=O)CCCn2nncc2CO[C@H]1CN(C)C(=O)c1ccccc1	none (no result: PvdQ inh)
CCCCCCC(=O)N(O)C1CC(=O)N(c2ccc(F)cc2)C1=O (stereo not drawn)	N-glyco inh 78.2
O=C(N[C@H]1C=C[C@H](CC(=O)N2CCN(c3ccccc3)CC2)O[C@H]1CO)c1ccncc1	none (no result: PDI turbidity, PvdQ inh, N-glyco inh, Vif imaging)
CCN(CC)S(=O)(=O)c1cccc(NC(=O)CN2C(=O)NC3(CCC(C)CC3)C2=O)c1 (stereo not drawn)	N-glyco inh 32
O=C(C[C@@H]1C[C@H]2c3cc(NS(=O)(=O)c4ccccc4)ccc3O[C@H]2[C@H](CO)O1)NC1CCCCC1	ERp5 block 35.0 (no result: PDI turbidity, PvdQ inh, N-glyco inh, Vif imaging)
Nc1c(N(CCO)C(=O)COc2ccc(Cl)cc2)c(=O)[nH]c(=O)n1Cc1ccccc1	none (no result: Vif imaging)
Cn1c(SCC(=O)c2ccccc2)nnc1-c1ccccn1	none
CN(C)c1ccc(/C=C2\SC(N3CCCCC3)=NC2=O)cc1	Vif imaging 196.0
COc1cc(NC(=O)COc2ccccc2C)ccc1NC(=O)c1ccco1	none
CC1CC(c2ccccc2)n2nc(NC(=O)c3ccco3)nc2N1 (stereo not drawn)	none (no result: ERp5 block)
Cc1ccc(C)c(N2CCN(c3cnn(-c4nc5ccccc5s4)c(=O)c3Cl)CC2)c1	N-glyco inh 114 (no result: ERp5 block)
COc1ccc(C(C#N)c2ccc(Cl)nn2)cc1 (stereo not drawn)	PvdQ inh 46
COc1ccc2c(c1)C(=O)N1[C@H]3c4cc(Cl)ccc4OC[C@@H]3[C@H](c3ccccc3)[C@]1(C)C(=O)N2	N-glyco inh 38 (no result: ERp5 block)
COc1ccc(-c2csc(NC(=O)CSc3nnc(Nc4ccccc4C)s3)n2)cc1	none
CCOC(=O)c1c(NC(=O)CCC(=O)N2CCOCC2)sc2c1CC(C)(C)OC2	Vif imaging 55 (no result: ERp5 block)
CCOC(=O)N1CCN(c2ccc(Cl)cc2)CC1	PvdQ inh 43.9
S=c1nc[nH]c2nc[nH]c12	N-glyco inh 247.3
COc1cc(/C=C2\CC/C(=C\c3cc(OC)c(O)c(OC)c3)C2=O)cc(OC)c1O	none
C[C@H](CO)N1C[C@H](C)[C@@H](CN(C)CC2CC2)Oc2cc(-c3ccc(F)cc3)ccc2S1(=O)=O	none (no result: PDI turbidity, PvdQ inh, N-glyco inh, Vif imaging)
NNc1nc(-c2ccccc2)cc(-c2ccccc2O)n1	none
CCC(=O)Nc1ccc2c(c1)C(=O)N(C)[C@H]1CC[C@H](CC(=O)NCC3CC3)O[C@H]1CO2	ERp5 block 60.1 (no result: PDI turbidity, PvdQ inh, N-glyco inh, Vif imaging)
CC1CCC2(CC1)NC(=O)N(CC(=O)Nc1cccc(S(=O)(=O)N(C)c3ccccc3)c1)C2=O (stereo not drawn)	none (no result: PvdQ inh)
Nc1c(N(CCC2=CCCCC2)C(=O)CCCOc2ccccc2)c(=O)[nH]c(=O)n1Cc1ccccc1	none
